Reference: PubChem BioAssay AID1159580 (chemical genetic matrix, 2015)
“And” between values parts separate entries of the source, which are not always exact repeats. Identical values can stand only once. Screen size: about 5,500 compounds; about 2,000 (36%) were called active. About 18% were inconclusive and are not listed. No stated cut-off is given here; in the data, active means normalized growth mostly below about 0.91 (no sharp cut-off); inconclusive means no clear call, values can overlap the other calls; inactive means mostly above about 0.92. The list shows a part of the results.

Test: chemical genetic growth profiling, strain panel (AID 1159580);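 further: tested at 20 µM; growth read once vehicle control cultures reached saturation at 30 °C; 1 = growth at the plate median or of vehicle wells; lower values mean less growth of the strain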
Settings: growth OD

Measured: normalized growth

COC(=O)COc1ccc(Cl)cc1Cl
inactive: S. cerevisiae deletion strains, locus YAL013W, strain DEP1, active compounds read low 1 | S. cerevisiae deletion strains, locus YBR021W, strain FUR4, active compounds read low 1.01 | S. cerevisiae deletion strains, locus YBR229C, strain ROT2, active compounds read low 1.01 | S. cerevisiae deletion strains, locus YCL029C, strain bik1, active compounds read low 1.02 | S. cerevisiae deletion strains, locus YDL035C, strain GPR1, active compounds read low 1.02 | S. cerevisiae deletion strains, locus YDL074C, strain BRE1, active compounds read low 1.03 | S. cerevisiae deletion strains, locus YDL101C, strain DUN1, active compounds read low 1.01 | S. cerevisiae deletion strains, locus YDL134C, strain PPH21, active compounds read low 1.01 | S. cerevisiae deletion strains, locus YDL185W, strain tfp1, active compounds read low 1.01 | S. cerevisiae deletion strains, locus YDL192W, strain arf1, active compounds read low 1.02 | S. cerevisiae deletion strains, locus YDR101C, strain arx1, active compounds read low 1.02 | S. cerevisiae deletion strains, locus YDR150W, strain NUM1, active compounds read low 1 | S. cerevisiae deletion strains, locus YDR162C, strain NBP2, active compounds read low 0.996 | S. cerevisiae deletion strains, locus YDR318W, strain mcm21, active compounds read low 1.02 | S. cerevisiae deletion strains, locus YDR388W, active compounds read low 1.02 | S. cerevisiae deletion strains, locus YDR502C, strain sam2, active compounds read low 1.02 | S. cerevisiae deletion strains, locus YEL061C, strain CIN8, active compounds read low 1 | S. cerevisiae deletion strains, locus YER110C, active compounds read low 1.01 | S. cerevisiae deletion strains, locus YER155C, strain BEM2, active compounds read low 1 | S. cerevisiae deletion strains, locus YER167W, strain BCK2, active compounds read low 1 | S. cerevisiae deletion strains, locus YGL078C, strain dbp3, active compounds read low 1.01 | S. cerevisiae deletion strains, locus YGL086W, strain mad1, active compounds read low 1 | S. cerevisiae deletion strains, locus YGL248W, strain PDE1, active compounds read low 1.01 | S. cerevisiae deletion strains, locus YGR078C, strain PAC10, active compounds read low 1.02 | S. cerevisiae deletion strains, locus YGR135W, strain pre9, active compounds read low 1.02 | S. cerevisiae deletion strains, locus YGR229C, strain SMI1, active compounds read low 1.01 | S. cerevisiae deletion strains, locus YGR252W, strain gcn5, active compounds read low 1.04 | S. cerevisiae deletion strains, locus YHR030C, strain SLT2, active compounds read low 1.01 and 1.04 | S. cerevisiae deletion strains, locus YHR079C, strain IRE1 (second series), active compounds read low 1.01 | S. cerevisiae deletion strains, locus YHR079C, strain IRE1, active compounds read low 1.03 | S. cerevisiae deletion strains, locus YHR094C, strain hxt1, active compounds read low 1.02 | S. cerevisiae deletion strains, locus YHR129C, strain ARP1, active compounds read low 1.01 | S. cerevisiae deletion strains, locus YHR200W, strain rpn10, active compounds read low 1.01 | S. cerevisiae deletion strains, locus YIL066C, strain RNR3, active compounds read low 1.02 | S. cerevisiae deletion strains, locus YIL073C, strain SPO22, active compounds read low 1.08 | S. cerevisiae deletion strains, locus YIL125W, strain kgd1, active compounds read low 1.01 | S. cerevisiae deletion strains, locus YIR030C, strain dcg1, active compounds read low 1.02 | S. cerevisiae deletion strains, locus YJL095W, strain BCK1, active compounds read low 1 and 1.05 | S. cerevisiae deletion strains, locus YJL134W, strain LCB3, active compounds read low 1 | S. cerevisiae deletion strains, locus YJL168C, strain set2, active compounds read low 1.02 | S. cerevisiae deletion strains, locus YJL187C, strain SWE1 (second series), active compounds read low 1.01 | S. cerevisiae deletion strains, locus YJR043C, strain POL32, active compounds read low 1.01 | S. cerevisiae deletion strains, locus YJR066W, strain TOR1, active compounds read low 0.975 | S. cerevisiae deletion strains, locus YJR075W, strain HOC1, active compounds read low 1.01 | S. cerevisiae deletion strains, locus YKL009W, strain mrt4, active compounds read low 1.03 | S. cerevisiae deletion strains, locus YKL068W, active compounds read low 1.01 | S. cerevisiae deletion strains, locus YKL085W, strain MDH1 (second series), active compounds read low 0.993 | S. cerevisiae deletion strains, locus YKL085W, strain MDH1, active compounds read low 0.993 | S. cerevisiae deletion strains, locus YKL190W, strain CNB1, active compounds read low 1.01 | S. cerevisiae deletion strains, locus YKR001C, strain vps1, active compounds read low 1.04 | S. cerevisiae deletion strains, locus YLR039C, strain RIC1, active compounds read low 1.02 | S. cerevisiae deletion strains, locus YLR058C, strain SHM2, active compounds read low 1.02 | S. cerevisiae deletion strains, locus YLR102C, strain apc9, active compounds read low 1.01 | S. cerevisiae deletion strains, locus YLR113W, strain HOG1, active compounds read low 0.974 | S. cerevisiae deletion strains, locus YLR262C, strain YPT6, active compounds read low 1.06 | S. cerevisiae deletion strains, locus YLR268W, strain sec22, active compounds read low 1.03 | S. cerevisiae deletion strains, locus YLR330W, strain CHS5, active compounds read low 1.01 | S. cerevisiae deletion strains, locus YLR342W, strain FKS1 (second series), active compounds read low 1.01 | S. cerevisiae deletion strains, locus YLR371W, strain rom2, active compounds read low 1.01 | S. cerevisiae deletion strains, locus YLR418C, strain cdc73, active compounds read low 1.04 | S. cerevisiae deletion strains, locus YML016C, strain PPZ1, active compounds read low 1.01 | S. cerevisiae deletion strains, locus YML032C, strain rad52, active compounds read low 1.02 | S. cerevisiae deletion strains, locus YML124C, strain tub3, active compounds read low 1.02 | S. cerevisiae deletion strains, locus YMR078C, strain ctf18, active compounds read low 1.03 | S. cerevisiae deletion strains, locus YMR223W, strain ubp8, active compounds read low 1.02 | S. cerevisiae deletion strains, locus YMR263W, strain SAP30, active compounds read low 1 | S. cerevisiae deletion strains, locus YMR307W, strain GAS1, active compounds read low 1.02 | S. cerevisiae deletion strains, locus YNL067W, strain RPL9B, active compounds read low 1 | S. cerevisiae deletion strains, locus YNL128W, strain TEP1, active compounds read low 1.01 | S. cerevisiae deletion strains, locus YNL153C, strain GIM3, active compounds read low 1.01 | S. cerevisiae deletion strains, locus YNL183C, strain NPR1, active compounds read low 0.969 | S. cerevisiae deletion strains, locus YNL233W, strain BNI4, active compounds read low 1 | S. cerevisiae deletion strains, locus YNL250W, strain rad50, active compounds read low 1.01 | S. cerevisiae deletion strains, locus YNL271C, strain bni1, active compounds read low 1 | S. cerevisiae deletion strains, locus YNL298W, strain CLA4, active compounds read low 1.04 | S. cerevisiae deletion strains, locus YNL307C, strain MCK1, active compounds read low 1.03 | S. cerevisiae deletion strains, locus YNL322C, strain KRE1, active compounds read low 1.01 | S. cerevisiae deletion strains, locus YNR052C, strain pop2, active compounds read low 1.03 | S. cerevisiae deletion strains, locus YOL006C, strain TOP1, active compounds read low 1.02 | S. cerevisiae deletion strains, locus YOL012C, strain htz1 1.19 | S. cerevisiae deletion strains, locus YOL147C, strain pex11, active compounds read low 1.01 | S. cerevisiae deletion strains, locus YOR061W, strain CKA2, active compounds read low 0.997 | S. cerevisiae deletion strains, locus YOR069W, strain VPS5, active compounds read low 1 | S. cerevisiae deletion strains, locus YOR136W, strain idh2, active compounds read low 1.02 | S. cerevisiae deletion strains, locus YOR144C, strain elg1, active compounds read low 1.02 | S. cerevisiae deletion strains, locus YOR184W, strain ser1, active compounds read low 1.03 | S. cerevisiae deletion strains, locus YOR231W, strain MKK1, active compounds read low 1.04 | S. cerevisiae deletion strains, locus YOR316C, strain cot1, active compounds read low 1.01 | S. cerevisiae deletion strains, locus YPL055C, strain LGE1, active compounds read low 1.02 | S. cerevisiae deletion strains, locus YPL241C, strain CIN2, active compounds read low 1 | S. cerevisiae deletion strains, locus YPL256C, strain CLN2, active compounds read low 1.05 | S. cerevisiae deletion strains, locus YPR119W, strain clb2, active compounds read low 1.01 | S. cerevisiae deletion strains, locus YPR141C, strain kar3, active compounds read low 1.01 | S. cerevisiae deletion strains, locus YPR163C, strain tif3, active compounds read low 1.02 | S. cerevisiae deletion strains, locus YPR167C, strain met16, active compounds read low 1.01 | S. cerevisiae deletion strains, strain wtn01, active compounds read low 1.01 | S. cerevisiae strains, strain wild type, active compounds read low 1
